Data from the supplement of paper PMC12350171.
Counter-ions that a name gives are not always drawn.

What was measured:
Conditions in all cases: 20 µM
[1] = test system: Salmonella enterica typhimurium; assay: growth AUC normalised to DMSO control (fraction of control); higher = less growth inhibition, active = hit call of the paper
Method in brief: (§1)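 Pathogens were passaged twice under anaerobic conditions, then inoculated into pre-reduced mGAM plates at a starting OD578 of 0.01, with compound at 20 μM and 1% DMSO, and sealed with breathable membranes. For Haemophilus parainfluenzae, the medium was supplemented with hemin and NAD. OD578 was read every hour for 24 h in three biological replicates. Growth-curve AUC was calculated by the trapezoidal rule up to the exponential-to-stationary transition and normalised to DMSO controls on the same plate.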

Shigella flexneri = assay: as above
Method in brief: as §1

Vibrio cholerae = assay: as above
Method in brief: as §1

[2] = test system: Yersinia pseudotuberculosis; assay: as above
Method in brief: as §1

P. vulgatus RND KO = assay: growth AUC normalised to DMSO control (median) (fraction of control); higher = less growth inhibition, active = hit call of the paper
Method in brief: (§2)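 Anaerobic growth was tracked hourly at OD578 for 24 h in 96-well plates of mGAM seeded at OD578 0.01 with each approved-drug library compound at 20 μM and 1% DMSO. Strains had first been passaged twice overnight without oxygen. Three biological replicates were run. The reported median is the area under the curve, calculated by the trapezoidal rule on curves truncated at entry into stationary phase and normalised to vehicle wells on the same plate.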

P. vulgatus WT = assay: as above
Method in brief: as §2

[3] = test system: S. enterica typhimurium WT; assay: as above
Method in brief: as §2

[4] = test system: S. enterica typhimurium tolC KO; assay: as above
Method in brief: as §2

Measured: growth AUC normalised to DMSO control
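Throughout, for growth AUC normalised to DMSO control (median): active when median AUC fell below 0.1.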

CCC(Cc1c(I)cc(I)c(N)c1I)C(=O)O (stereo not given) [Iopanoic acid]
inactive: [1] 1.01 | Shigella flexneri 1.01 | Vibrio cholerae 1.01 | [2] 0.989 | P. vulgatus RND KO 0.999 | P. vulgatus WT 1 | [3] 1.01 | [4] 0.987

CN(C)CCCO[C@@H]1[C@H]2OC(C)(C)O[C@H]2O[C@@H]1[C@H](O)CO [Amiprilose hydrochloride]
inactive: [1] 0.904 | Shigella flexneri 1 | Vibrio cholerae 0.986 | [2] 0.997 | P. vulgatus RND KO 0.969 | P. vulgatus WT 0.966 | [3] 1.01 | [4] 1

C[C@@H](O)[C@H]1C(=O)N2C(C(=O)O)=C(S[C@@H]3CN[C@H](C(=O)N(C)C)C3)[C@H](C)[C@H]12 [Meropenem]
inactive: Vibrio cholerae 0.844
active: [1] 0.00502 | Shigella flexneri 0.0408 | [2] 0.0586 | P. vulgatus RND KO 0.0122 | P. vulgatus WT 0.0155 | [3] 0.00861 | [4] 0.00577

Nc1ncn(C2OC(CO)C(O)C2O)c(=O)n1 (stereo not given) [Azacytidine-5]
inactive: [1] 1.02 | Shigella flexneri 1.04 | Vibrio cholerae 1.02 | [2] 1.04 | P. vulgatus RND KO 0.999 | P. vulgatus WT 0.996 | [3] 0.977 | [4] 0.963

CCCCc1oc2ccccc2c1C(=O)c1cc(I)c(OCCN(CC)CC)c(I)c1 [Amiodarone hydrochloride]
inactive: [1] 0.999 | Shigella flexneri 1.04 | Vibrio cholerae 1 | [2] 1.02 | P. vulgatus RND KO 1.02 | P. vulgatus WT 1.06 | [3] 1.04 | [4] 1.02

CCC(C)n1ncn(-c2ccc(N3CCN(c4ccc(OCC5COC(Cn6cncn6)(c6ccc(Cl)cc6Cl)O5)cc4)CC3)cc2)c1=O (stereo not given) [Itraconazole]
inactive: [1] 1.01 | Shigella flexneri 1.03 | Vibrio cholerae 1.04 | [2] 0.998 | P. vulgatus RND KO 1.1 | P. vulgatus WT 1.1 | [3] 1.02 | [4] 1

COc1cc2nc(N3CCN(C(=O)c4ccco4)CC3)nc(N)c2cc1OC [Prazosin hydrochloride]
inactive: [1] 0.993 | Shigella flexneri 0.984 | Vibrio cholerae 1 | [2] 1.01 | P. vulgatus RND KO 1 | P. vulgatus WT 1 | [3] 0.993 | [4] 0.97

CCN(CCCCOC(=O)c1ccc(OC)c(OC)c1)C(C)Cc1ccc(OC)cc1 (stereo not given) [Mebeverine hydrochloride]
inactive: [1] 1.01 | Shigella flexneri 1.03 | Vibrio cholerae 1.02 | [2] 1.01 | P. vulgatus RND KO 1.01 | P. vulgatus WT 1.01 | [3] 1 | [4] 0.934

O=C(CCNNC(=O)c1ccncc1)NCc1ccccc1 [Nialamide]
inactive: [1] 0.997 | Shigella flexneri 1.02 | Vibrio cholerae 1.05 | [2] 1.01 | P. vulgatus RND KO 0.995 | P. vulgatus WT 1.04 | [3] 0.999 | [4] 1.01

Clc1ccc(CO/N=C(\Cn2ccnc2)c2ccc(Cl)cc2Cl)c(Cl)c1 [Oxiconazole nitrate]
inactive: [1] 1.02 | Shigella flexneri 1.04 | Vibrio cholerae 1.05 | [2] 0.983 | P. vulgatus RND KO 1.01 | P. vulgatus WT 1.04 | [3] 1 | [4] 0.909

CN(C)CCN(Cc1cccs1)c1ccccn1 [Methapyrilene hydrochloride]
inactive: [1] 0.977 | Shigella flexneri 0.972 | Vibrio cholerae 0.995 | [2] 0.994 | P. vulgatus RND KO 1.01 | P. vulgatus WT 0.995 | [3] 1 | [4] 0.985

O=C(c1ccc(OCCN2CCCCC2)cc1)c1c(-c2ccc(O)cc2)sc2cc(O)ccc12 [Raloxifene hydrochloride]
inactive: [1] 1.01 | Shigella flexneri 0.992 | Vibrio cholerae 0.988 | [2] 0.981 | P. vulgatus RND KO 1.06 | P. vulgatus WT 1.01 | [3] 1.02 | [4] 1.01

CC(=O)Oc1ccccc1C(=O)Oc1ccccc1C(=O)O [Acetylsalicylsalicylic acid]
inactive: [1] 0.997 | Shigella flexneri 0.973 | Vibrio cholerae 0.983 | [2] 0.932 | P. vulgatus RND KO 0.998 | P. vulgatus WT 1.04 | [3] 0.999 | [4] 0.997

COc1ccc(CC(C)NCC(O)c2ccc(O)c(NC=O)c2)cc1 (stereo not given) [Formoterol fumarate]
inactive: [1] 1.01 | Shigella flexneri 1.07 | Vibrio cholerae 0.995 | [2] 1.05 | P. vulgatus RND KO 1.01 | P. vulgatus WT 1.02 | [3] 1.01 | [4] 0.998

NC(=O)OCC(O)COc1ccc(Cl)cc1 (stereo not given) [Chlorphensin carbamate]
inactive: [1] 1.01 | Shigella flexneri 1.01 | Vibrio cholerae 1.03 | [2] 1.01 | P. vulgatus RND KO 0.992 | P. vulgatus WT 0.994 | [3] 1.02 | [4] 0.987

Cc1cnc(C(=O)NCCc2ccc(S(=O)(=O)NC(=O)NC3CCCCC3)cc2)cn1 [Glipizide]
inactive: [1] 1.01 | Shigella flexneri 0.984 | Vibrio cholerae 1.01 | [2] 1.01 | P. vulgatus RND KO 1.04 | P. vulgatus WT 0.998 | [3] 1.01 | [4] 0.996

C1N2CN3CN1CN(C2)C3 [Methenamine]
inactive: [1] 1.02 | Shigella flexneri 1.02 | Vibrio cholerae 1.05 | [2] 1.03 | P. vulgatus RND KO 1 | P. vulgatus WT 1.03 | [3] 1 | [4] 0.991

CC(=O)/N=c1/sc(S(N)(=O)=O)nn1C [Methazolamide]
inactive: [1] 0.99 | Shigella flexneri 1.04 | Vibrio cholerae 1.05 | [2] 0.979 | P. vulgatus RND KO 1.07 | P. vulgatus WT 1.06 | [3] 1.01 | [4] 1.02

C[C@]12CC[C@H]3[C@@H](CCC4=CC(=O)CC[C@@]43C)[C@@H]1CC[C@@H]2C(=O)CO [Deoxycorticosterone]
inactive: [1] 1 | Shigella flexneri 1.03 | Vibrio cholerae 1.03 | [2] 1.03 | P. vulgatus RND KO 1.07 | P. vulgatus WT 1.07 | [3] 1 | [4] 0.933

CCCCCCCN(CC)CCCC(O)c1ccc(NS(C)(=O)=O)cc1 (stereo not given) [Ibutilide fumarate]
inactive: [1] 0.991 | Shigella flexneri 0.961 | Vibrio cholerae 0.964 | [2] 0.989 | P. vulgatus RND KO 1.01 | P. vulgatus WT 0.991 | [3] 0.996 | [4] 1.01

Cc1ncc(CO)c(CO)c1O [Pyridoxine hydrochloride]
inactive: [1] 0.992 | Shigella flexneri 1.01 | Vibrio cholerae 0.996 | [2] 1 | P. vulgatus RND KO 1.01 | P. vulgatus WT 1.01 | [3] 1.01 | [4] 0.992

Nc1nc(=O)c2c([nH]1)NC[C@@H](CNc1ccc(C(=O)N[C@@H](CCC(=O)O)C(=O)O)cc1)N2C=O [Folinic acid calcium salt]
inactive: [1] 1 | Shigella flexneri 0.999 | Vibrio cholerae 1.01 | [2] 1 | P. vulgatus RND KO 1.01 | P. vulgatus WT 1.04 | [3] 1 | [4] 1

CN(C)CCN(Cc1ccccc1)c1ccccn1 [Tripelennamine hydrochloride]
inactive: [1] 1 | Shigella flexneri 0.993 | Vibrio cholerae 1.01 | [2] 0.973 | P. vulgatus RND KO 0.982 | P. vulgatus WT 0.985 | [3] 0.965 | [4] 1

CO/N=C(\C(=O)N[C@@H]1C(=O)N2C(C(=O)O)=C(C[N+]3(C)CCCC3)CS[C@H]12)c1csc(N)n1 [Cefepime hydrochloride]
active: [1] 0.00376 | Shigella flexneri 0.0351 | Vibrio cholerae 0.178 | [2] 0.049 | P. vulgatus RND KO 0.0104 | P. vulgatus WT 0.0103 | [3] 0.00386 | [4] 0.00189

CC(C)[N+](C)(CCOC(=O)C1c2ccccc2Oc2ccccc21)C(C)C [Propantheline bromide]
inactive: [1] 0.974 | Shigella flexneri 0.983 | Vibrio cholerae 0.967 | [2] 1 | P. vulgatus RND KO 0.966 | P. vulgatus WT 0.958 | [3] 1 | [4] 0.981

CCCCN1CCCCC1C(=O)Nc1c(C)cccc1C (stereo not given) [Bupivacaine hydrochloride]
inactive: [1] 1.04 | Shigella flexneri 0.973 | Vibrio cholerae 0.998 | [2] 0.973 | P. vulgatus RND KO 1.01 | P. vulgatus WT 0.998 | [3] 0.998 | [4] 0.985

Clc1ccccc1C(c1ccccc1)(c1ccccc1)n1ccnc1 [Clotrimazole]
inactive: [1] 0.992 | Shigella flexneri 1.02 | Vibrio cholerae 0.932 | [2] 0.985 | P. vulgatus RND KO 0.952 | P. vulgatus WT 0.954 | [3] 0.995 | [4] 0.829

Oc1c(Cl)cc(Cl)c2cccnc12 [Chloroxine]
active: [1] 0.922 | Shigella flexneri 0.884 | Vibrio cholerae 0.0387 | [2] 0.652 | P. vulgatus WT 0.0729
inactive: P. vulgatus RND KO 0.32 | [3] 0.969 | [4] 0.568

CNCCCC1c2ccccc2C=Cc2ccccc21 [Protriptyline hydrochloride]
inactive: [1] 0.973 | Shigella flexneri 1 | Vibrio cholerae 0.997 | [2] 1 | P. vulgatus RND KO 0.913 | P. vulgatus WT 0.882 | [3] 0.996 | [4] 0.951

Nc1ccc(S(=O)(=O)Nc2nccs2)cc1 [Sulfathiazole]
inactive: [1] 1.02 | Shigella flexneri 1 | Vibrio cholerae 1.01 | [2] 1.01 | P. vulgatus RND KO 0.995 | P. vulgatus WT 1.01 | [3] 0.985 | [4] 0.974
